Compounds with a hit are over-represented: about 1.3% of the library has one in this group of screens.
GLD-1 RNA inh: GLD-1/TGE RNA complex disruptors, primary screen, biochemical, fluorescence polarization | hit rate 0.44% among 320,000 | inhibition, % at 5.96 µM | Female germline-specific tumor suppressor gld-1 (Caenorhabditis elegans), Q17339 | purified GLD-1 + fluorescein TGE RNA;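 active means percent inhibition above a per-plate cutoff, the plate mean of test compounds plus 3 SD, cut at about 30% in these data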;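 further: 0% = DMSO wells with GLD-1 and probe and 100% = wells lacking GLD-1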
Keap1-Nrf2 PPI: Keap1-Nrf2 protein-protein interaction inhibitors, primary screen, biochemical, fluorescence polarization, single point. Kelch-like ECH-associated protein 1 (Homo sapiens), Q14145. hit rate 0.15% among 340,000. inhibition, % at 9.4 µM. Keap1 Kelch-Nrf2 peptide fluorescence polarization, 1536-well; in the data active means inhibition above about 12%;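 further: human Keap1 Kelch domain with fluorescein labeled Nrf2 9mer peptide probe; 0% = neutral control wells and 100% = peptide positive control; higher means more block of Keap1 binding to Nrf2 peptide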
Target sequence (Q14145 whole entry, looked up, the tested form may be a part): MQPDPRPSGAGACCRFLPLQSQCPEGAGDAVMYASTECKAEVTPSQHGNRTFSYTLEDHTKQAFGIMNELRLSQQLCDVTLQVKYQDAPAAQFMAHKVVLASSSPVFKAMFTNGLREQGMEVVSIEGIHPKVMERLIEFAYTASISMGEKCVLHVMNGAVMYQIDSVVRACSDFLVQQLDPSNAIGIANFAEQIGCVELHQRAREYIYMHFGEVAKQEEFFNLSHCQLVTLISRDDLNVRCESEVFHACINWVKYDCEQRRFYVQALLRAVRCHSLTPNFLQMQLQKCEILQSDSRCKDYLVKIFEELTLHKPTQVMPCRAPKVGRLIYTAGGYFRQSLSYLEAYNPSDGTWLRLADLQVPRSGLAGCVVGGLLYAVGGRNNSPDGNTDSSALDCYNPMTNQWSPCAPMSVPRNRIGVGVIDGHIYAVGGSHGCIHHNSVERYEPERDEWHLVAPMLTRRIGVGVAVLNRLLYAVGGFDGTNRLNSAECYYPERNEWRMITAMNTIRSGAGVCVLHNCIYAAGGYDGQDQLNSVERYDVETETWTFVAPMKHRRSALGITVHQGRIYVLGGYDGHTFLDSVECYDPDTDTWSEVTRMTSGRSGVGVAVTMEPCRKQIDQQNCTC
Bcl-xL primary: inhibitors of human Bcl-xL, primary screen, biochemical, fluorescence polarization, HTS; GST-Bcl-xL / FITC-Bim BH3 peptide fluorescence polarization; inhibition, % at 10.9 µM; hit rate 0.7% among 320,000; AID 2129, 2009;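 active means inhibition above the mean of all tested compounds plus 3 SD, cutoff set per campaign, cut at about 30% in these data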;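 further: 0% = DMSO wells and 100% = unlabeled Bim-BH3 peptide competitor; inhibitors lower millipolarization by displacing the labeled peptide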
E coli Lon inh: inhibitors of E. coli Lon protease, primary screen, biochemical, fluorescence polarization | hit rate 0.42% among 360,000 | purified E. coli Lon protease | inhibition, % at 7.94 µM | AID 602123, 2011; in the data active means inhibition above about 13%, passing the limit was not always enough;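 further: 0% = enzyme with probe and DMSO and 100% = no enzyme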
C-LANA FP: inhibitors of KSHV C-LANA binding to DNA, primary screen, biochemical, fluorescence polarization, FAM-LBS DNA, MBP-C-LANA, single point; Kaposi's sarcoma herpesvirus LANA C-terminal domain (residues 932-1162) DNA binding; inhibition, % at 9 µM; hit rate 0.078% among 340,000;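 active means highest replicate inhibition at or above 60% at 9 µM, even if other replicates fall short; inactive means all replicates below 60% inhibition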;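 further: 0% = neutral control wells and 100% = 4 µM acridine orange control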
MCL1 BIM primary: inhibitors of MCL1 binding to BIM-BH3, primary screen, biochemical, fluorescence polarization | Induced myeloid leukemia cell differentiation protein Mcl-1 (Homo sapiens), Q07820 | GST-MCL1 / FITC-Bim-BH3 fluorescence polarization | inhibition, % at 10.9 µM | hit rate 0.68% among 320,000;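 active means inhibition above the mean inhibition of all tested compounds plus 3 SD, set per campaign, cut at about 40% in these data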;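 further: 0% = DMSO wells and 100% = unlabeled Bim-BH3 peptide control; higher means more loss of mP so more displacement of Bim peptide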
eLon confirm: E. coli Lon protease inhibitor retest, confirmation, biochemical, fluorescence polarization | shares compounds with E coli Lon inh | purified E. coli Lon | inhibition, % at 7.94 µM | hit rate 31% among 1,400; in the data active means inhibition above about 16%;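 further: 0% = enzyme with probe and DMSO and 100% = no enzyme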
The depositor's hits bear a star; nt = no result given; + = active, no number.

SMILES | GLD-1 RNA inh | Keap1-Nrf2 PPI | Bcl-xL primary | E coli Lon inh | C-LANA FP | MCL1 BIM primary | eLon confirm
Cc1ccc(C(=O)NN2C(=O)/C(=C/c3cn(C)c4ccccc34)SC2=S)cc1 | -80 | -2 | -44 | -103 | 3 | -94 | nt
C[C@H]1CN([C@@H](C)CO)C(=O)CCCn2nncc2CO[C@H]1CN(C)C(=O)NC1CCCCC1 | nt | nt | nt | 13* | nt | nt | -3
O=C(Nc1ccnn1C1CCN(CC(O)CO)CC1)C1CCCC1 (stereo unspecified) | nt | -5 | nt | -4 | 0 | nt | nt
N#CC1=C2N=C(N)c3ccccc3N2C2=C(C(=O)CCC2)C1c1ccccc1F (stereo unspecified) | 14 | 3 | 24 | 71* | 3 | 21 | 4
CCOC(=O)c1cc2c(ccn2C)n1CC(=O)N1CCCC(C)C1 (stereo unspecified) | 4 | 0 | 11 | 3 | 2 | 11 | nt
COC(=O)NCc1ccc2c(c1)OCO2 | 2 | -2 | 11 | 5 | 0 | 16 | nt
COc1cc2[nH]c(=S)nc(NCc3ccccn3)c2cc1OC | nt | 7 | nt | 26* | 16 | nt | 57*
O=C(c1[nH]c(C(F)(F)F)nc1-c1ccccc1)N1CCN(c2ccccn2)CC1 | nt | nt | nt | -10 | nt | nt | nt
CCOC(=O)c1ccc(NC(=O)CSc2nnc(C)n2-c2ccccc2)cc1 | 0 | -5 | 5 | 14* | -1 | 11 | 8
CC/C(=N/NC(=O)c1ccccc1O)c1c(C)[nH]n(-c2ccccc2)c1=O | 5 | -6 | 5 | 15 | 1 | 0 | nt
CCNS(=O)(=O)c1ccc2c(c1)n(C)c(=O)n2C | -1 | -3 | -2 | -6 | 0 | 0 | nt
Cc1ccc(-n2cc(CNCCN3CCOC3=O)c(-c3cccc(C)c3)n2)cc1 | -1 | -9 | 1 | 16* | -1 | -2 | -7
O=C(CS(=O)(=O)c1cn(Cc2ccc(Cl)cc2)c2ccccc12)N1CCCCC1 | 7 | -8 | 30* | 17* | 0 | 25 | 5
O=C(NCC(=O)N(c1ccccc1F)C(C(=O)NC1CCCC1)c1cccnc1)c1ccco1 (stereo unspecified) | 0 | 1 | 1 | 1 | -2 | -8 | nt
CSc1ccccc1-c1cnc(NC(C)=O)cn1 | nt | nt | nt | -7 | nt | nt | nt
CC1=C(C(=O)N(C)C)CC(CC(=O)NCCCCc2ccccc2)C(=O)N1CCCN1CCCC1=O (stereo unspecified) | nt | nt | nt | -9 | nt | nt | nt
CCCNC(=O)c1ccc(CN2CCOCC2)cc1 | 4 | -4 | -1 | -8 | -1 | -3 | nt
O=C(Nc1cccc(Cl)c1Cl)c1csc([C@H]2C[C@H](O)[C@@H](CO)O2)n1 | nt | nt | nt | 6 | nt | nt | nt
O=C(/C(=C/O)N=Nc1ccccc1)c1cccs1 | 1 | 0 | 1 | 22* | 0 | 3 | 12
CC(C)C(=O)NNC(=O)c1csc(-c2cccs2)n1 | 0 | 3 | -1 | 25* | 1 | 5 | 6
COc1ccc(CCNC(=O)C(C)SCc2ccccc2)cc1 (stereo unspecified) | 3 | -3 | 5 | 19* | -2 | 11 | -5
C[C@@H]1CN([C@H](C)CO)C(=O)CCCn2nncc2CO[C@@H]1CN(C)C(=O)CCC(F)(F)F | nt | nt | nt | -8 | nt | nt | nt
COC(=O)[C@]12CCCCC=C1N(Cc1cccc3ccccc13)C(=O)[C@H](CC(=O)NCCCCc1ccccc1)C2 | nt | nt | nt | 0 | nt | nt | nt
O=C(NC1CCSc2ccccc21)c1ccc(Cl)c(S(=O)(=O)N2CCOCC2)c1 (stereo unspecified) | 5 | -4 | 1 | 4 | 0 | 2 | nt
O=C(CN1CSCC1=O)N1CCN(S(=O)(=O)c2cccc(F)c2)CC1 | -1 | 0 | 3 | 2 | -1 | 9 | nt
SMILES | GLD-1 RNA inh | Keap1-Nrf2 PPI | Bcl-xL primary | E coli Lon inh | C-LANA FP | MCL1 BIM primary | eLon confirm
CC1(OC(=O)c2ccc(Cl)nc2)C(=O)C=C2C=C(c3ccsc3)OC=C2C1=O (stereo unspecified) | 29 | nt | 23 | nt | nt | 32 | nt
COc1ccc(OC)c(CN2CCN(c3ccccc3OC)CC2)c1 | -1 | -4 | 5 | 17* | 1 | 8 | 4
O=C(O)CCC1(C(=O)O)OCCc2ccccc21 (stereo unspecified) | 1 | -9 | 3 | 17* | 0 | -2 | -2
COc1c(Br)cc(/C=N/n2c(-c3ccccc3)n[nH]c2=S)c(O)c1Br | 7 | -3 | -7 | 19* | 3 | 11 | -11
Cc1ccc(S(=O)(=O)N[C@@H](Cc2ccccc2)C(=O)N2CCC[C@@H]2C(=O)O)cc1 | -3 | -2 | 6 | 17* | -1 | 7 | 6
COc1ccc(C=NOCC(=O)OCC(=O)Nc2ccc(OC)cc2)cc1 | 2 | 0 | nt | 50* | 0 | nt | 21*
CSc1ccc(OC2(C)CCN(Cc3cc4ccccc4o3)C2)cc1 (stereo unspecified) | nt | nt | nt | 11 | nt | nt | nt
CCN(CC(=O)NCc1cccs1)C(=O)c1ccc(S(=O)(=O)Nc2cccc(C)c2C)cc1 | 6 | -3 | 2 | + | -2 | 4 | -17
CCOC(=O)C1CCN(C(=O)c2ccc3c(c2)NC(=O)/C(=C/c2ccccc2)S3)CC1 | -1 | 2 | 11 | -6 | 5 | 5 | nt
Cc1cccc(C)c1NC(=S)N(Cc1ccccc1)Cc1cccnc1 | -3 | -7 | 0 | 6 | 0 | 2 | nt
c1coc(-c2cnc3ccccc3n2)c1 | nt | nt | nt | 35* | nt | nt | 6
CCOC(=O)[C@]12CCC=C1N(CCC1=CCCCC1)C(=O)[C@H](CC(=O)NCc1ccc(OC)c(OC)c1)C2 | nt | nt | nt | -10 | nt | nt | nt
O=C(O)/C=C\C(=O)NC1CCCCC1 | 4 | 0 | 1 | 28* | 1 | 1 | 8
CCCS(=O)(=O)NC(=O)C1(C)CCCN(C(=O)c2cncc(Br)c2)C1 (stereo unspecified) | nt | nt | nt | -8 | nt | nt | nt
O=C(Nc1ccc(OCC(=O)N2CCOCC2)cc1)c1ccccc1Cl | 3 | -5 | 3 | 22* | 1 | 4 | 0
COC(=O)c1ccc(=O)n(Cc2ccc3c(c2)OCO3)c1 | -4 | -1 | 4 | 21* | 1 | -4 | -7
CCc1nc2ccc(C(=O)NCCC(C)C)cn2c1N(C)Cc1ccc(OC)cc1 | nt | nt | nt | -13 | nt | nt | nt
COc1cccc(-c2nc3nc(C)cc(C)n3c2NCc2ccccc2)c1 | nt | nt | nt | -19 | nt | nt | nt
COc1ccc(C2NC(=O)N(C)C3=C2C(=O)CC(C)(C)C3)cc1OC (stereo unspecified) | 7 | -7 | -2 | 2 | -2 | 0 | nt
N#Cc1ccsc1NC(=O)CSc1nncs1 | 71* | 3 | nt | 28* | 20 | nt | 31*
Clc1cccc(-c2nc3ccc(Cl)cn3c2Cc2ccsc2)c1 | nt | nt | nt | 20* | nt | nt | 113*
CCCNC(=O)c1cc(C2CCCN(C(=O)C3CCCCC3)C2)on1 (stereo unspecified) | nt | nt | nt | -7 | nt | nt | nt

Screening data deposited in PubChem by several laboratories.
